Bioassay records: PubChem, National Center for Advancing Translational Sciences (NCATS)
Shown are actives, neighbours in structure and some others; about 19% of the full set was active somewhere.
ELG1 DNA repair: qHTS screen for small molecules that inhibit ELG1-dependent DNA repair in human embryonic kidney (HEK293T) cells expressing luciferase-tagged ELG1. HEK293T ELG1-luciferase reporter, luminescence, 16 h; DNA damage induced by 5-fluorouridine. Potency, µM (top dose mostly 46.1 µM), hits mostly inhibitors. actives 2.3% (n = 330,000). AID 504467, 2011; note: nearly all actives have a fitted effect of over 55% in size
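Luminescence from the luciferase reporter, measured 30 min after ONE-Glo reagent at room temperature, was the read-out. Beforehand, 2,000 cells per well were exposed for 16 hr at 37 °C to 5-fluorouridine together with compound or vehicle.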
IL1B secr inh: qHTS for Inhibitors of Inflammasome Signaling: IL-1-beta AlphaLISA Primary Screen | THP-1 LPS/ATP IL-1B secretion, AlphaLISA, 16 h; stronger effect = lower value | activity change, % at 57.5 µM | actives 4.7% (n = 360,000); in the data active = activity change below about -50%; inconclusive = mostly about -30% to -49%
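Secreted IL-1B measured by AlphaLISA bead assay after 16 h compound exposure of THP-1 cells; compounds (final up to 57.5 uM) added 1 h before LPS (250 ng/mL) and ATP (1.25 mM) stimulation; lower signal means less secretion.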
HT1080 IDH1KD tx: qHTS for induction of synthetic lethality in tumor cells producing 2HG: qHTS for the HT-1080-IDH1KD cell line; HT-1080 IDH1 knockdown viability, ATP luminescence, 48 h; actives 2% (n = 360,000); Potency, µM (titrated, usually from 46.1 µM), hits mostly cytotoxic; AID 686971, 2013
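% activity derives from luminescence (CellTiter-Glo), normalised to DMSO and no-cell wells. HT-1080-IDH1KD cells, 750/well, had 48 h compound exposure at 37 °C.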
HT1080-NT tox: qHTS for induction of synthetic lethality in tumor cells producing 2HG: qHTS for the HT-1080-NT fibrosarcoma cell line. HT-1080-NT fibrosarcoma viability, CellTiter-Glo ATP luminescence, 48 h. Potency, µM (doses to about 46.1 µM), hits mostly cytotoxic. actives 1.6% (n = 360,000);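 note: NT is the 2HG producing partner of a matched IDH1 knockdown line; nearly all actives have a fitted effect of over 55% in size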
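750 cells/well, RPMI + 5% FBS; 2 h settle, compound pin-transfer, 48 h at 37 degrees C. CellTiter-Glo 10 min RT, luminescence. Normalized to DMSO and media-only wells.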
TDP1 cell CPT: qHTS for Inhibitors of human tyrosyl-DNA phosphodiesterase 1 (TDP1): qHTS in cells in presence of CPT; actives 12% (n = 420,000); AID 686979, 2013; chicken DT40 Tdp1-/-;hTDP1 cells + 20 nM CPT, ATP luminescence, 48 h; Potency, µM (titrated, usually from 46.2 µM), most hits filed as inhibitors; note: nearly all actives have a fitted effect of over 55% in size
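Chicken DT40 Tdp1-/- cells complemented with human TDP1, 400 cells/well, exposed to compounds plus 20 nM camptothecin for at least 48 h at 37 C; viability read as ATP content by CellTiter-Glo luminescence.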
TDP1 cell noCPT: qHTS for Inhibitors of human tyrosyl-DNA phosphodiesterase 1 (TDP1): qHTS in cells in absence of CPT; DT40 Tdp1-/- hTDP1 cells, no CPT, ATP luminescence, 48 h; Potency, µM (highest dose often 46.2 µM), hits mostly inhibitors; actives 15% (n = 420,000); note: nearly all actives have a fitted effect of over 55% in size
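Readout: luminescence from CellTiter-Glo after 30 min in the dark at RT. Cells: DT40 Tdp1-/- with stable hTDP1, 400/well. Exposure: compounds alone, ≥48 hr, 37 °C.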
Large screens that a line does not name were inactive. Unless noted, calls come from the whole dose curve; as a rule, active = well fitted curve in the direction sought with a large enough effect; inconclusive = small, poorly fitted or top-dose-only effect, or another doubt; inactive = no such curve, though single readings can be large; an effect the other way counts as inactive or inconclusive.

O=C(NCCCN1CCOCC1)c1ccc(Cl)cc1	none (no result: ELG1 DNA repair, IL1B secr inh, HT1080 IDH1KD tx, HT1080-NT tox)
N#Cc1cccc(N2[C@@H](Cc3cc4ccccc4n3Cc3ccccc3)COC[C@H]2Cc2ccc3ccccc3c2)c1	none (no result: ELG1 DNA repair)
O=C1SCCC1NS(=O)(=O)c1ccc([N+](=O)[O-])cc1 (stereo not given)	none
CC(=O)C1(C)C(=O)N(c2ccc(F)cc2)C(=O)N1c1ccc(F)cc1 (stereo not given)	HT1080 IDH1KD tx inconclusive (no result: ELG1 DNA repair)
COc1ccc(N2CCN(CC(=O)c3ccc(Cl)cc3)CC2)cc1	ELG1 DNA repair inconclusive
COC(=O)CCC(C)C1CCC2C3CC[C@H]4CC(O)CC[C@@]4(C)C3CC(O)[C@]12C (stereo not given in full)	TDP1 cell noCPT inconclusive (no result: ELG1 DNA repair, IL1B secr inh, HT1080 IDH1KD tx, HT1080-NT tox)
COc1cccc(N2CCN(C(=O)c3c(C)oc4ncnc(N5CCOCC5)c34)CC2)c1	none (no result: ELG1 DNA repair, IL1B secr inh, HT1080 IDH1KD tx, HT1080-NT tox)
Cn1cc(CN2CCOc3ccc(C(O)C4CCCCC4)cc3C2)cn1 (stereo not given)	TDP1 cell CPT inconclusive, TDP1 cell noCPT 11.6µM (no result: ELG1 DNA repair, IL1B secr inh, HT1080 IDH1KD tx, HT1080-NT tox)
O=C(NC(=S)Nc1cc(-c2nc3ccccc3[nH]2)ccc1Cl)c1ccc2c(c1)OCO2	ELG1 DNA repair inconclusive, HT1080 IDH1KD tx inconclusive, TDP1 cell CPT 5.2µM, TDP1 cell noCPT 3.7µM
Cn1c(-c2ccc3c(c2)OCO3)cnc1NCc1cccc(O)c1	HT1080 IDH1KD tx inconclusive, TDP1 cell noCPT inconclusive
C[C@@H](C(=O)NCCc1ccc(F)cc1)N1C(=O)N2CCc3c([nH]c4ccccc34)[C@@]2(C)C1=O	ELG1 DNA repair inconclusive, TDP1 cell CPT 12µM, TDP1 cell noCPT 12µM
CN(C)c1ccc(C(=S)Nc2ccccc2)cc1	ELG1 DNA repair inconclusive, TDP1 cell CPT inconclusive, TDP1 cell noCPT 16.4µM
COc1ccc(S(=O)(=O)NNC(=O)C2COc3ccccc3O2)cc1[N+](=O)[O-] (stereo not given)	none
CCOc1ccc(NCC(=O)c2ccc(C)cc2)cc1	IL1B secr inh -80.8, TDP1 cell CPT inconclusive, TDP1 cell noCPT inconclusive
Cc1cccc(N2CCN(C(c3cccs3)c3nnnn3C(C)(C)C)CC2)c1C (stereo not given)	ELG1 DNA repair inconclusive, TDP1 cell CPT 18µM, TDP1 cell noCPT 22µM
Cc1ccc(C)c(CSc2nc3ccncc3n2Cc2nc(-c3ccccc3Cl)oc2C)c1	TDP1 cell CPT 20.6µM, TDP1 cell noCPT inconclusive (no result: ELG1 DNA repair, IL1B secr inh, HT1080 IDH1KD tx, HT1080-NT tox)
COc1cccc2c(=O)c3c(cnn3C)n(C)c12	IL1B secr inh -53.9, TDP1 cell noCPT inconclusive
Cc1ccc(N2C(=O)c3n[nH]c(C)c3C2c2cccnc2)cc1 (stereo not given)	none
O=C(COc1ccc(Cl)cc1)N(Cc1ccc(F)cc1)C1CCS(=O)(=O)C1 (stereo not given)	none
CN(CC(=O)Nc1ccc(Cl)c(C(F)(F)F)c1)C(=O)C1CC(=O)N(Cc2ccco2)C1 (stereo not given)	ELG1 DNA repair inconclusive, TDP1 cell CPT 13µM, TDP1 cell noCPT 23µM
Cc1ccc(NC(=O)c2nnn(-c3ccc4c(c3)OCCO4)c2N)cc1	ELG1 DNA repair inconclusive, IL1B secr inh -89.6, TDP1 cell CPT inconclusive, TDP1 cell noCPT inconclusive
